Experiment [1] deals with T1, Protein deacetylase HDAC6 (Homo sapiens) (UniProt Q9UBN7).
T1 sequence (whole entry): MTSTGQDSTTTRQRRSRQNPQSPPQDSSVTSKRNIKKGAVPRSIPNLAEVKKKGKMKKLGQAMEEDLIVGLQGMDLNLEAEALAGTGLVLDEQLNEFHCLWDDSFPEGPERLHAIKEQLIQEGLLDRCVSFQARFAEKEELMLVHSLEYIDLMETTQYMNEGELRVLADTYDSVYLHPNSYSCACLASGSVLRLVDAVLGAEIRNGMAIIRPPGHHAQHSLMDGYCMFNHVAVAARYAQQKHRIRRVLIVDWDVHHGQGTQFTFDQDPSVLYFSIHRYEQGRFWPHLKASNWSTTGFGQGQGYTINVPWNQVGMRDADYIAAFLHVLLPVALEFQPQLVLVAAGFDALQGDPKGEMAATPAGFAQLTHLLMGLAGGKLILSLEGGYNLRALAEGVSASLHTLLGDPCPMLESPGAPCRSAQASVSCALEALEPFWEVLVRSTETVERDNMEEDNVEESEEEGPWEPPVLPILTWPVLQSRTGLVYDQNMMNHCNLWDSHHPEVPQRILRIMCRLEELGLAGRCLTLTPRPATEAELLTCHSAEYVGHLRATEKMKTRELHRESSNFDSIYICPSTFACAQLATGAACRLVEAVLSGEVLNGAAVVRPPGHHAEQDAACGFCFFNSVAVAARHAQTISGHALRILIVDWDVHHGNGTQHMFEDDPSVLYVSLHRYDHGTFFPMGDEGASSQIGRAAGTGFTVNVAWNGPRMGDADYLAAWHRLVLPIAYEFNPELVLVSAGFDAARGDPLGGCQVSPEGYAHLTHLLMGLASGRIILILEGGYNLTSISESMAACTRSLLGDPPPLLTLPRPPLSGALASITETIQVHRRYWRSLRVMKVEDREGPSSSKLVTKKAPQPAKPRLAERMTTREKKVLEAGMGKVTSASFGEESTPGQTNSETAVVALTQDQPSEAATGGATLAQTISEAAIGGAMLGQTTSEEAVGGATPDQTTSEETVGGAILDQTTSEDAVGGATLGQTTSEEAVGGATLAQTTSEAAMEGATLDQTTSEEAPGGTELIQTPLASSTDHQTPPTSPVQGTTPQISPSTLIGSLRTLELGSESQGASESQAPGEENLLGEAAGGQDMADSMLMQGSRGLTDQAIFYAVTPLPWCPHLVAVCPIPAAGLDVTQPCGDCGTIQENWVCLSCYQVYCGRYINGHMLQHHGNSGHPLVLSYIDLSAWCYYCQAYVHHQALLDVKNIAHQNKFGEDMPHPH
The following applies: at 10 µM.

Experiment [2] has as its target Protein deacetylase HDAC6 (Homo sapiens) (UniProt Q9UBN7). The following applies: at 10 µM. The source holds these as a separate data set.

Data on 52 compounds can be found in ChEMBL document CHEMBL4808148, “HDAC6 screening dataset using tau-based substrate in an enzymatic assay yields selective inhibitors and activators” (2021).

About 390 (7%) of roughly 5,600 compounds showed an effect of 50% or more. The full list was thinned out, with strong results kept by preference. Non-standard residues stand in square brackets, D forms with d. Residues, ends and D or L forms follow the SMILES beside them. dTrp(2-Me) = Cc1[nH]c2ccccc2c1C[C@@H](N)C(=O)O

As usually defined, the inhibition is the relative decrease from the control value, in per cent.

For `COc1cc(C=O)c([N+](=O)[O-])cc1OC`, the inhibition in experiment [1] came to 11.8%.

Regarding `Nc1ccncc1N`, in experiment [1], the inhibition came out at 42.8%.

`C/C(=N\N=C(/S)N/N=C(\S)Nc1ccccc1Cl)c1ccccn1`: the inhibition in experiment [1] was 41.4%. The same measure, in the same setting: then `O=C1c2c(O)ccc(O)c2C(=O)c2c(NCCNCCO)ccc(NCCNCCO)c21`, with 28.6%. For the compound `Oc1ccc2ccccc2c1Cc1c(O)ccc2ccccc12`, the inhibition in experiment [1] was determined as 25.7%. Consider `COC(=O)Nc1nc2cc(Sc3ccccc3)ccc2[nH]1`, for which the inhibition in experiment [1] is 65.2%. The same measure, in the same setting: the figure for `C[C@H](NCc1ccc(OCc2cccc(F)c2)cc1)C(N)=O` is 83.6%; for `Oc1ccc(/C=C/c2cc(O)cc(O)c2)cc1` it is 97%. Still for that read-out and setting: the figure for `CCCCCCOc1ccccc1C(N)=O` is 93.3%; for `CN1CCC(Nc2ncc3ncnc(Nc4ccc(F)c(Cl)c4)c3n2)CC1` it is 20.6%. Turning to `COc1cccc(CCc2ccccc2OCC[C@@H]2C[C@@H](O)CN2C)c1`, the inhibition in experiment [1] is 12.1%. On the same count and under the same terms, then `O=C(Oc1ccccc1C(=O)O)c1ccccc1O`, with 43.2%. Same read-out and setting: then `CC(C)NCC(O)COc1ccc(CC(N)=O)cc1` (configuration not stated), with 4.66%; and `C[C@H](N)[C@H](O)c1cccc(O)c1`, with 1.85%; and `OC[C@H]1O[C@@H](Oc2cc3c(O)cc(O)cc3[o+]c2-c2ccc(O)c(O)c2)[C@H](O)[C@@H](O)[C@@H]1O`, with 27.8%.

In the case of `CO[C@@H]1COCC[C@@H]1N[C@@H]1CC[C@@](C(=O)N2CCc3ncc(C(F)(F)F)cc3C2)(C(C)C)C1`, in experiment [1], the inhibition stood at 41.3%. Turning to `Cn1c(=O)n(-c2ccc(C(C)(C)C#N)cc2)c2c3cc(-c4cnc5ccccc5c4)ccc3ncc21`, in experiment [1], the inhibition amounted to -9.93%. In the case of `NC(=O)c1cnc2[nH]ccc2c1N[C@H]1C2CC3CC1C[C@](O)(C3)C2`, in experiment [1], the inhibition worked out at 15.9%. Same read-out and setting: the figure for `Cc1cc(NC(=O)Nc2ccc(F)c(F)c2)n(-c2ccccc2)n1` is 23.6%; for `COc1ccc(-c2ccc(=N)n(CCCC(=O)O)n2)cc1` it is 8.71%.

Take `CCN(CC)C(C)CN1c2ccccc2Sc2ccccc21` (configuration not stated): the inhibition in experiment [1] was 11.7%.

For the compound `CCC(=O)OCC(=O)C1(OC(=O)CC)C(C)CC2C3CCC4=CC(=O)C=CC4(C)C3(Cl)C(O)CC21C` (configuration not stated), the inhibition in experiment [1] was 5.48%. Regarding `CC(C)Cc1ccc(C(C)C(=O)NO)cc1` (configuration not stated), the inhibition in experiment [1] is 49.7%. Same read-out and setting: the figure for `CCS(=O)(=O)c1ccc2oc(-c3ccc4ccccc4c3)nc2c1` is 97.2%; for `O=S(=O)(N[C@H](CO)C(C(F)(F)F)C(F)(F)F)c1ccc(Cl)s1` it is 9.08%.

As for `CC(C)C[C@H](NC(=O)[C@H](CCc1ccccc1)NC(=O)CN1CCOCC1)C(=O)N[C@@H](Cc1ccccc1)C(=O)N[C@@H](CC(C)C)C(=O)[C@@]1(C)CO1`, in experiment [1], the inhibition was 0.65%. On the same count and under the same terms, then `Nc1nccc2c1ncn2[C@@H]1C=C(CO)[C@@H](O)[C@H]1O`, with -4.17%; and `Nc1ncc(Cc2ccc(Br)cc2)s1`, with 12.3%. Still for that read-out and setting: then `CNc1ncc2cc(-c3cc(NC(=O)NCCC(C)(C)C)c(F)cc3C)c(C)nc2n1`, with 12.4%; and `NC(C(=O)O)c1nnn[nH]1` (racemic), with 4.47%.

`COC(=O)c1ccccc1COc1ccccc1[N+](=O)[O-]`: the inhibition in experiment [1] is 35.8%. The same measure, in the same setting: the figure for `c1ccc2c(c1)CCC[C@H]2Nc1nc2ccccc2[nH]1` is 96.9%; for `Ic1cc(-c2ccccc2)ncn1` it is 25.2%. Same read-out and setting: the figure for `N[C@H](CSC(c1ccccc1)(c1ccccc1)c1ccccc1)C(=O)O` is -3.09%; for `CCCCc1ccc2[nH]c(NC(=O)OC)nc2c1` it is 48%. Same read-out and setting: the figure for `O=C(O)Cc1sc(-c2ccccc2)nc1-c1ccc(Cl)cc1` is -4.01%; for `CCN(CC)C(=S)S` it is 13.4%. Turning to `CN(C)CCCN1c2ccccc2Sc2ccc(C(F)(F)F)cc21`, the inhibition in experiment [1] turned out to be 89.2%. Same read-out and setting: the figure for `Oc1ccc(Nc2nc(-c3ccc(Cl)cc3)cs2)cc1` is 20.2%; for `Nc1nccc(-c2c(-c3ccc(F)cc3)ncn2C2CCCCC2)n1` it is 10.1%; for `Nc1nc2c(cnn2CCc2ccccc2)c2nc(-c3ccco3)nn12` it is 61.6%.

Turning to `Cc1sc(N)c(C(=O)c2cccc(C(F)(F)F)c2)c1C`, in experiment [1], the inhibition was 17.1%.

Take `Cc1ccsc1/C=C/C1=NCCCN1C`: the inhibition in experiment [1] was 1.45%. Still for that read-out and setting: the figure for `CC1(C)Oc2ccc(C#N)cc2[C@@H](OC2=CC(=O)CC2)[C@@H]1O` is 3.84%; for `CC(CCCCC(=O)Nc1ccc(C(F)(F)F)cc1)NCCc1c[nH]cn1` (configuration not stated) it is 3.94%. For `N#Cc1cnc2cnc(NCc3cccnc3)cc2c1Nc1ccc(F)c(Cl)c1`, the inhibition in experiment [1] amounted to -0.05%. On the same count and under the same terms, then `Cc1[nH]c2ccccc2c1C[C@@H](NC(=O)[C@@H](N)Cc1c[nH]cn1)C(=O)N[C@@H](C)C(=O)N[C@@H](Cc1c[nH]c2ccccc12)C(=O)N[C@H](Cc1ccccc1)C(=O)N[C@@H](CCCCN)C(N)=O` (H-H[dTrp(2-Me)]AW[dF]K-NH2), with -0.06%; and `NCCCCCC(O)(P(=O)(O)O)P(=O)(O)O`, with 0.9%. AURANOFIN, CHEMBL1366: the inhibition in experiment [2] is -8.98%.

In the case of “BIS(MALTOLATO)OXOVANADIUM(IV), CHEMBL286447”, the inhibition in experiment [2] came out at 51.3%. Turning to “Antimonyl (potassium tartrate trihydrate), CHEMBL2097098”, in experiment [2], the inhibition came out at 13.3%. In the case of “ANTIMONY POTASSIUM TARTRATE TRIHYDRATE, CHEMBL2097098”, in experiment [2], the inhibition was found to be 31.4%.
